# Data reported in the supplement of paper PMC4466140.
# Legend:
# Test in all cases: SPOT peptide array binding signal intensity (averaged, normalized) (arbitrary units (background-subtracted, floor 0; scale differs between SH3 domains)); higher = stronger binding of the SH3 domain to the peptide
# SpBzz1-D2 = molecular target: SpBzz1-D2
# Method in brief: (§1)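 Four yeast species supplied the SH3 domains, which were expressed as GST fusions in E. coli BL21(DE3) and purified on glutathione Sepharose. Incubation with cellulose membranes carrying synthetic 15-mer peptides, cysteines exchanged for serines, ran overnight at 4°C at 10 μg/ml in TBS-based blocking buffer. Binding signal is reported as normalized, background-subtracted spot intensity averaged over replicates, in arbitrary units not shared between domains.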
# SpCyk3 = molecular target: SpCyk3
# Method in brief: as §1
# SpHof1 = molecular target: SpHof1
# Method in brief: as §1
# SpHof1-2 = molecular target: SpHof1-2
# Method in brief: as §1
# SpHof1-3 = molecular target: SpHof1-3
# Method in brief: as §1
# SpHse1 = molecular target: SpHse1
# Method in brief: as §1
# SpLsb1 = molecular target: SpLsb1
# Method in brief: as §1
# SpLsb4 = molecular target: SpLsb4
# Method in brief: as §1
# SpMyo1 = molecular target: SpMyo1
# Method in brief: as §1
# SpNbp2 = molecular target: SpNbp2
# Method in brief: as §1
# SpPex13 = molecular target: SpPex13
# Method in brief: as §1
# SpRvs167 = molecular target: SpRvs167
# Method in brief: as §1
# SpSla1-D1-D2 = molecular target: SpSla1-D1-D2
# Method in brief: as §1
# SpSla1-D3 = molecular target: SpSla1-D3
# Method in brief: as §1
# AgAbp1 = molecular target: AgAbp1
# Method in brief: as §1
# AgBbc1 = molecular target: AgBbc1
# Method in brief: as §1
# AgBem1-D1 = molecular target: AgBem1-D1
# Method in brief: as §1
# AgBzz1-D1 = molecular target: AgBzz1-D1
# Method in brief: as §1
# AgBzz1-D2 = molecular target: AgBzz1-D2
# Method in brief: as §1
# AgCyk3 = molecular target: AgCyk3
# Method in brief: as §1
# AgFus1 = molecular target: AgFus1
# Method in brief: as §1
# AgHof1 = molecular target: AgHof1
# Method in brief: as §1
# AgHse1 = molecular target: AgHse1
# Method in brief: as §1
# AgLsb1 = molecular target: AgLsb1
# Method in brief: as §1
# AgLsb4 = molecular target: AgLsb4
# Method in brief: as §1
# AgMyo5 = molecular target: AgMyo5
# Method in brief: as §1
# AgNbp2 = molecular target: AgNbp2
# Method in brief: as §1
# AgRvs167 = molecular target: AgRvs167
# Method in brief: as §1
# AgSho1 = molecular target: AgSho1
# Method in brief: as §1
# AgSla1-D1-D2 = molecular target: AgSla1-D1-D2
# Method in brief: as §1
# AgSla1-D3 = molecular target: AgSla1-D3
# Method in brief: as §1
# CaAbp1-D1 = molecular target: CaAbp1-D1
# Method in brief: as §1
# CaAbp1-D2 = molecular target: CaAbp1-D2
# Method in brief: as §1
# CaBbc1 = molecular target: CaBbc1
# Method in brief: as §1
# CaBem1-D1 = molecular target: CaBem1-D1
# Method in brief: as §1
# CaBzz1-D1 = molecular target: CaBzz1-D1
# Method in brief: as §1
# CaBzz1-D2 = molecular target: CaBzz1-D2
# Method in brief: as §1
# CaCyk3 = molecular target: CaCyk3
# Method in brief: as §1
# CaFus1 = molecular target: CaFus1
# Method in brief: as §1
# CaHof1 = molecular target: CaHof1
# Method in brief: as §1
# CaHse1 = molecular target: CaHse1
# Method in brief: as §1
# CaLsb1 = molecular target: CaLsb1
# Method in brief: as §1
# CaLsb4 = molecular target: CaLsb4
# Method in brief: as §1
# CaMyo5 = molecular target: CaMyo5
# Method in brief: as §1
# CaNbp2 = molecular target: CaNbp2
# Method in brief: as §1
# CaRvs167 = molecular target: CaRvs167
# Method in brief: as §1
# CaRvs167-3 = molecular target: CaRvs167-3
# Method in brief: as §1
# CaSho1 = molecular target: CaSho1
# Method in brief: as §1
# CaSla1-D1-D2 = molecular target: CaSla1-D1-D2
# Method in brief: as §1
# CaSla1-D3 = molecular target: CaSla1-D3
# Method in brief: as §1
# ScAbp1 = molecular target: ScAbp1
# Method in brief: as §1
# ScBbc1 = molecular target: ScBbc1
# Method in brief: as §1
# ScBem1-D1 = molecular target: ScBem1-D1
# Method in brief: as §1
# ScBzz1-D1 = molecular target: ScBzz1-D1
# Method in brief: as §1
# ScBzz1-D2 = molecular target: ScBzz1-D2
# Method in brief: as §1
# ScCyk3 = molecular target: ScCyk3
# Method in brief: as §1
# ScFus1 = molecular target: ScFus1
# Method in brief: as §1
# ScHof1 = molecular target: ScHof1
# Method in brief: as §1
# ScHse1 = molecular target: ScHse1
# Method in brief: as §1
# ScLsb1 = molecular target: ScLsb1
# Method in brief: as §1
# ScLsb2 = molecular target: ScLsb2
# Method in brief: as §1
# ScLsb3 = molecular target: ScLsb3
# Method in brief: as §1
# ScLsb4 = molecular target: ScLsb4
# Method in brief: as §1
# ScMyo3 = molecular target: ScMyo3
# Method in brief: as §1
# ScMyo5 = molecular target: ScMyo5
# Method in brief: as §1
# ScNbp2 = molecular target: ScNbp2
# Method in brief: as §1
# ScPex13 = molecular target: ScPex13
# Method in brief: as §1
# ScRvs167 = molecular target: ScRvs167
# Method in brief: as §1
# ScSho1 = molecular target: ScSho1
# Method in brief: as §1
# ScSla1-D1-D2 = molecular target: ScSla1-D1-D2
# Method in brief: as §1
# ScSla1-D3 = molecular target: ScSla1-D3
# Method in brief: as §1
# SpAbp1-D1 = molecular target: SpAbp1-D1
# Method in brief: as §1
# SpBbc1 = molecular target: SpBbc1
# Method in brief: as §1
# SpBzz1-D1 = molecular target: SpBzz1-D1
# Method in brief: as §1
binder,measurement,setting,value
PAPPPPPRASRPTPN,SPOT peptide array binding signal intensity,SpBzz1-D2,6.5
same,SPOT peptide array binding signal intensity,SpCyk3,3
same,SPOT peptide array binding signal intensity,SpHof1,5.5
same,SPOT peptide array binding signal intensity,SpHof1-2,5.5
same,SPOT peptide array binding signal intensity,SpHof1-3,57.5
same,SPOT peptide array binding signal intensity,SpHse1,7.5
same,SPOT peptide array binding signal intensity,SpLsb1,69.5
same,SPOT peptide array binding signal intensity,SpLsb4,1170
same,SPOT peptide array binding signal intensity,SpMyo1,99.5
same,SPOT peptide array binding signal intensity,SpNbp2,29.5
same,SPOT peptide array binding signal intensity,SpPex13,2.5
same,SPOT peptide array binding signal intensity,SpRvs167,915
same,SPOT peptide array binding signal intensity,SpSla1-D1-D2,13
same,SPOT peptide array binding signal intensity,SpSla1-D3,≤ 0
SSSSTPPTLPPRRIE,SPOT peptide array binding signal intensity,AgAbp1,7.5
same,SPOT peptide array binding signal intensity,AgBbc1,673
same,SPOT peptide array binding signal intensity,AgBem1-D1,42
same,SPOT peptide array binding signal intensity,AgBzz1-D1,49
same,SPOT peptide array binding signal intensity,AgBzz1-D2,≤ 0
same,SPOT peptide array binding signal intensity,AgCyk3,2
same,SPOT peptide array binding signal intensity,AgFus1,≤ 0
same,SPOT peptide array binding signal intensity,AgHof1,55
same,SPOT peptide array binding signal intensity,AgHse1,42.5
same,SPOT peptide array binding signal intensity,AgLsb1,1840
same,SPOT peptide array binding signal intensity,AgLsb4,9180
same,SPOT peptide array binding signal intensity,AgMyo5,93.5
same,SPOT peptide array binding signal intensity,AgNbp2,10
same,SPOT peptide array binding signal intensity,AgRvs167,2660
same,SPOT peptide array binding signal intensity,AgSho1,1
same,SPOT peptide array binding signal intensity,AgSla1-D1-D2,≤ 0
same,SPOT peptide array binding signal intensity,AgSla1-D3,≤ 0
same,SPOT peptide array binding signal intensity,CaAbp1-D1,24
same,SPOT peptide array binding signal intensity,CaAbp1-D2,34.5
same,SPOT peptide array binding signal intensity,CaBbc1,1390
same,SPOT peptide array binding signal intensity,CaBem1-D1,4
same,SPOT peptide array binding signal intensity,CaBzz1-D1,16
same,SPOT peptide array binding signal intensity,CaBzz1-D2,≤ 0
same,SPOT peptide array binding signal intensity,CaCyk3,2
same,SPOT peptide array binding signal intensity,CaFus1,77
same,SPOT peptide array binding signal intensity,CaHof1,8.75
same,SPOT peptide array binding signal intensity,CaHse1,731
same,SPOT peptide array binding signal intensity,CaLsb1,57.5
same,SPOT peptide array binding signal intensity,CaLsb4,7260
same,SPOT peptide array binding signal intensity,CaMyo5,≤ 0
same,SPOT peptide array binding signal intensity,CaNbp2,76.5
same,SPOT peptide array binding signal intensity,CaRvs167,2810
same,SPOT peptide array binding signal intensity,CaRvs167-3,0.25
same,SPOT peptide array binding signal intensity,CaSho1,≤ 0
same,SPOT peptide array binding signal intensity,CaSla1-D1-D2,138
same,SPOT peptide array binding signal intensity,CaSla1-D3,≤ 0
same,SPOT peptide array binding signal intensity,ScAbp1,≤ 0
same,SPOT peptide array binding signal intensity,ScBbc1,61.5
same,SPOT peptide array binding signal intensity,ScBem1-D1,8
same,SPOT peptide array binding signal intensity,ScBzz1-D1,3
same,SPOT peptide array binding signal intensity,ScBzz1-D2,2
same,SPOT peptide array binding signal intensity,ScCyk3,2
same,SPOT peptide array binding signal intensity,ScFus1,≤ 0
same,SPOT peptide array binding signal intensity,ScHof1,122
same,SPOT peptide array binding signal intensity,ScHse1,≤ 0
same,SPOT peptide array binding signal intensity,ScLsb1,2090
same,SPOT peptide array binding signal intensity,ScLsb2,1570
same,SPOT peptide array binding signal intensity,ScLsb3,11000
same,SPOT peptide array binding signal intensity,ScLsb4,4800
same,SPOT peptide array binding signal intensity,ScMyo3,111
same,SPOT peptide array binding signal intensity,ScMyo5,17.5
same,SPOT peptide array binding signal intensity,ScNbp2,≤ 0
same,SPOT peptide array binding signal intensity,ScPex13,2100
same,SPOT peptide array binding signal intensity,ScRvs167,3870
same,SPOT peptide array binding signal intensity,ScSho1,56.5
same,SPOT peptide array binding signal intensity,ScSla1-D1-D2,6
same,SPOT peptide array binding signal intensity,ScSla1-D3,1.75
same,SPOT peptide array binding signal intensity,SpAbp1-D1,≤ 0
same,SPOT peptide array binding signal intensity,SpBbc1,0.5
same,SPOT peptide array binding signal intensity,SpBzz1-D1,219
same,SPOT peptide array binding signal intensity,SpBzz1-D2,≤ 0
same,SPOT peptide array binding signal intensity,SpCyk3,4
same,SPOT peptide array binding signal intensity,SpHof1,4.5
same,SPOT peptide array binding signal intensity,SpHof1-2,12.2
same,SPOT peptide array binding signal intensity,SpHof1-3,10
same,SPOT peptide array binding signal intensity,SpHse1,16
same,SPOT peptide array binding signal intensity,SpLsb1,3060
same,SPOT peptide array binding signal intensity,SpLsb4,6340
same,SPOT peptide array binding signal intensity,SpMyo1,594
same,SPOT peptide array binding signal intensity,SpNbp2,≤ 0
same,SPOT peptide array binding signal intensity,SpPex13,4
same,SPOT peptide array binding signal intensity,SpRvs167,3420
same,SPOT peptide array binding signal intensity,SpSla1-D1-D2,≤ 0
same,SPOT peptide array binding signal intensity,SpSla1-D3,≤ 0
ERPKRRAPPPVPKKP,SPOT peptide array binding signal intensity,AgAbp1,1360
same,SPOT peptide array binding signal intensity,AgBbc1,936
same,SPOT peptide array binding signal intensity,AgBem1-D1,86.5
same,SPOT peptide array binding signal intensity,AgBzz1-D1,1350
same,SPOT peptide array binding signal intensity,AgBzz1-D2,1190
same,SPOT peptide array binding signal intensity,AgCyk3,2
same,SPOT peptide array binding signal intensity,AgFus1,3.5
same,SPOT peptide array binding signal intensity,AgHof1,124
same,SPOT peptide array binding signal intensity,AgHse1,22
same,SPOT peptide array binding signal intensity,AgLsb1,62.5
same,SPOT peptide array binding signal intensity,AgLsb4,25
same,SPOT peptide array binding signal intensity,AgMyo5,359
same,SPOT peptide array binding signal intensity,AgNbp2,292
same,SPOT peptide array binding signal intensity,AgRvs167,1.83
same,SPOT peptide array binding signal intensity,AgSho1,83
same,SPOT peptide array binding signal intensity,AgSla1-D1-D2,7
same,SPOT peptide array binding signal intensity,AgSla1-D3,140
same,SPOT peptide array binding signal intensity,CaAbp1-D1,1770
same,SPOT peptide array binding signal intensity,CaAbp1-D2,1480
same,SPOT peptide array binding signal intensity,CaBbc1,1090
same,SPOT peptide array binding signal intensity,CaBem1-D1,42.5
same,SPOT peptide array binding signal intensity,CaBzz1-D1,6780
same,SPOT peptide array binding signal intensity,CaBzz1-D2,3000
same,SPOT peptide array binding signal intensity,CaCyk3,29
same,SPOT peptide array binding signal intensity,CaFus1,30
same,SPOT peptide array binding signal intensity,CaHof1,0.5
same,SPOT peptide array binding signal intensity,CaHse1,24.8
same,SPOT peptide array binding signal intensity,CaLsb1,≤ 0
same,SPOT peptide array binding signal intensity,CaLsb4,243
same,SPOT peptide array binding signal intensity,CaMyo5,4.5
